Assay [1] can be described thus: NCI Yeast Anticancer Drug Screen. Data for the rad50 strain (AID 155).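 Note: 0% = growth of vehicle-only cultures of the same strain.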 The conditions noted are these: S. cerevisiae rad50 strain growth inhibition; at 50.0 µM; stronger effect = higher value. The method in brief: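 Genetically altered yeast (DNA repair pathway); compound treatment; growth inhibition vs vehicle ctrl.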
Assay [2] in a line: NCI Yeast Anticancer Drug Screen. Data for the mec2-1 strain (AID 157). The conditions noted are these: S. cerevisiae mec2-1 strain, at 50.0 µM, stronger effect = higher value. The method in brief: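 Cells of the genetically defined mec2-1 yeast strain are incubated with test compound. Inhibition of growth is calculated against vehicle-treated controls.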
A short description of assay [3]: NCI Yeast Anticancer Drug Screen. Data for the sgs1 mgt1 strain (AID 161).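 Note: 0% = growth of cultures given vehicle only.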 The conditions noted are these: S. cerevisiae sgs1 mgt1 strain, at 50.0 µM, stronger effect = higher value. The method in brief: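 Test agents were incubated with a DNA-repair-mutant yeast strain. Growth was then read and compared against vehicle-treated controls.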
Assay [4] can be described thus: NCI Yeast Anticancer Drug Screen. Data for the cln2 rad14 strain (AID 165).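 Note: 0% = growth equal to vehicle treated cultures.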 The following applies: S. cerevisiae cln2 rad14 strain, at 50.0 µM, stronger effect = higher value. The method in brief: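 The screen exposed genetically defined yeast (cln2 rad14) to test compounds and scored growth inhibition relative to vehicle-treated controls.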
The nature of assay [5]: NCI Yeast Anticancer Drug Screen. Data for the bub3 strain (AID 167). The following applies: S. cerevisiae bub3 mutant strain, at 50.0 µM, stronger effect = higher value. The method in brief:
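Yeast carrying a defined mutation is treated with each compound, and growth is compared with that of vehicle-exposed cells to give inhibition.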

A short description of assay [6]: NCI Yeast Anticancer Drug Screen. Data for the mlh1 rad18 strain (AID 175). The conditions noted are these: S. cerevisiae mlh1 rad18 strain growth inhibition; at 50.0 µM; stronger effect = higher value. The method in brief: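 Compound-treated yeast growth, normalised to vehicle controls. Strain bears defined DNA repair mutations.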

Our source for the growth inhibition values is PubChem BioAssay (NCI).

The panel holds about 79,000 compounds, 15% with a hit somewhere; the sample as a whole holds those more often. A number with no mark means an inactive call. Active and inactive are the calls of the source. Cut-off read from the data, not from the text of the source: active = growth inhibition above about 70%; inactive = the rest.

With `CCCOC(C(=O)OC1CCC2CCC1N2C)(c1ccccc1)c1ccccc1` (stereo unspecified), the growth inhibition is 5.4% in assay [1]; -0.5% in assay [2]; 17.8% in assay [3]; 13.8% in assay [4]; 28.8% in assay [5]; 32.9% in assay [6].

`COc1ccc(CCl)cc1CCl`: the growth inhibition in assay [1] is -24.2%; in assay [2], -62.8%; in assay [3], -7.25%; in assay [4], 5.85%; in assay [5], -26.4%; in assay [6], -43.7%.

Take `COP1(=S)OCC2OC(n3cc(C)c(=O)[nH]c3=O)CC2O1` (stereo unspecified): the growth inhibition in assay [1] is 0.55%; in assay [2] it was -17.2%; in assay [3] it was -12.8%; in assay [4], -9.1%; in assay [5], 23.1%; in assay [6], -9.25%.

Regarding `O=C(COc1ccc(Cl)c(Cl)c1)Nc1ccc[n+](CC(=O)Nc2ccc(S(=O)(=O)F)cc2)c1`, the growth inhibition was 32.4% in assay [1]; 41.4% in assay [2]; 32.5% in assay [3]; 96.7% (active) in assay [4]; 45% in assay [5]; 22.1% in assay [6].

On to `CC1(C)c2ccccc2C(c2ccccc2)(c2ccccc2)[N+]1(C)C`, for which the growth inhibition in assay [1] is 63.4%; in assay [2], 33.7%; in assay [3] it was 52.2%; in assay [4], 21.7%; in assay [5], 22.2%; in assay [6], 49%.

For the compound `N#CC(N)c1ccccc1` (stereo unspecified), the growth inhibition in assay [1] was 13.7%; in assay [2], -14.9%; in assay [3], 17.4%; in assay [4] it was 1.45%; in assay [5] it was 14.1%; in assay [6], 12.6%.

For the compound `N#CC(C#N)=Cc1ccc(C=C(C#N)C#N)cc1`, the growth inhibition in assay [1] was -30.4%; in assay [2] it was -40.5%; in assay [3] it was -15.9%; in assay [4], -14.8%; in assay [5] it was -15.8%; in assay [6], -8.75%.

For the compound `N#CC1(c2ccccc2)CCN(C2(c3ccccc3)CCCCC2)CC1`, the growth inhibition in assay [1] was -23.4%; in assay [2], -30.2%; in assay [3] it was -5.7%; in assay [4], 4.25%; in assay [5], -3.55%; in assay [6], -30.1%.

Consider `Oc1ccccc1C=NC1CCCCC1.Oc1ccccc1C=NC1CCCCC1.[Ni+2]`, for which the growth inhibition was 38.6% in assay [1]; -9.25% in assay [2]; 28.6% in assay [3]; -40.8% in assay [4]; -0.1% in assay [5]; -15.4% in assay [6].

For the compound `O=C1NC(=O)C(Cc2cccc(OCc3ccccc3)c2)C(=O)N1`, the growth inhibition in assay [1] is 20.1%; in assay [2], 2.2%; in assay [3], -1.65%; in assay [4], 5.1%; in assay [5], 0.1%; in assay [6], -52%.

`C[C@]12CC[C@H]3[C@@H](CCC4=C[C@@H](OC5OCC(OC6OC(CO)C(O)C(O)C6O)C(O)C5O)CC[C@@]43C=O)[C@@]1(O)CCC2C1=CC(=O)OC1` (stereo partly specified): the growth inhibition is -31.8% in assay [1]; -20.4% in assay [2]; -29.6% in assay [3]; -4.1% in assay [4]; -16.7% in assay [5]; 2.2% in assay [6].

Take `O=[As](O)(O)CC(Br)CBr` (stereo unspecified): the growth inhibition in assay [1] was 5.5%; in assay [2], 12%; in assay [3] it was 5.95%; in assay [4], -7.3%; in assay [5], 41.1%; in assay [6], -3.4%.

`CCCCC(=O)c1cc(OC)cc(OC)c1`: the growth inhibition in assay [1] was 8.35%; in assay [2] it was -12.3%; in assay [3] it was -34.1%; in assay [4], -54%; in assay [5] it was 22.4%; in assay [6] it was -10.7%.

As for `CSc1nc2cc(Cl)ccc2c2c1C=NCCN2`, the growth inhibition in assay [1] was 28.6%; in assay [2], 19.2%; in assay [3], 13.7%; in assay [4], -43.4%; in assay [5], -24.1%; in assay [6], 4.05%.

For `N[C@@H](Cc1ccc2oc3cc(=O)c4ccccc4c-3nc2c1)C(=O)O`, the growth inhibition in assay [1] is 26%; in assay [2] it was 32.9%; in assay [3], 10%; in assay [4], 39.2%; in assay [5], 28.8%; in assay [6], 35%.

Consider `[N-]=[N+]=NC(=O)Nc1ccccc1F`, for which the growth inhibition in assay [1] was -6.4%; in assay [2], -1.1%; in assay [3], -14.6%; in assay [4] it was -19.3%; in assay [5] it was -19.6%; in assay [6], 16.1%.

With `CC(C)NCC(O)c1ccc(Cl)c(Cl)c1` (stereo unspecified), the growth inhibition is -28.6% in assay [1]; -40% in assay [2]; -14% in assay [3]; 7.25% in assay [4]; -27.2% in assay [5]; -33.8% in assay [6].

As for `BrCC[N+]12CC[N+](CCBr)(CC1)C2` (tested in a mixture with another compound), the growth inhibition in assay [1] is 63.1%; in assay [2], 49.5%; in assay [3], 81.6% (active); in assay [4] it was 61.5%; in assay [5], 78.1% (active); in assay [6] it was 42.4%.

As to `N#CC1(c2ccccc2)CCNCC1`, the growth inhibition is -2.2% in assay [1]; -33.5% in assay [2]; -3.15% in assay [3]; 1.05% in assay [4]; -0.5% in assay [5]; -17.8% in assay [6].

Take `Cc1cc(N)ccc1N`: the growth inhibition was 7.15% in assay [1]; 11.2% in assay [2]; 14.2% in assay [3]; 4.25% in assay [4]; -6% in assay [5]; -2.9% in assay [6].

Turning to `CN(C)NP(=O)(NN(C)C)c1ccccc1`, the growth inhibition was -49.9% in assay [1]; -18.1% in assay [2]; -22.4% in assay [3]; -67.8% in assay [4]; -1.6% in assay [5]; -14.4% in assay [6].
